From PubChem BioAssay (Tox21)
A number with no mark means an inactive call. A call without a number means that no potency is given here. Activity calls are given as the source filed them. Calls follow the shape of the dose curve; as a rule, active = well fitted curve in the direction sought with a large enough effect in the repeat runs; inconclusive = weak or mixed curves; inactive = flat fitted curve, though single readings scatter.

Test: qHTS assay to test for compound auto fluorescence at 535 nm (green) in HepG2 cell free culture (AID 720686)
Conditions: Cell-free medium, green autofluorescence 485/535 nm; series mostly up to 91.3 µM
From the text: U.S. Tox21 Program National Center for Advancing Translational Sciences [NCATS] NIH Chemical Genomics Center [NCGC] U.S. Environmental Protection Agency [EPA] National Institutes of Environmental Health Sciences [NIEHS] National Toxicology Program [NTP] U.S. Food and Drug Administration [FDA] Tox21 Assay Overview: Compound auto fluorescence often interferes with screening of the compound library against various biological targets and signaling pathways. Some of these compounds may have fluorophoric properties. Such properties may interfere with the assay outputs resulting in false positives and/or negatives. To decrease such complications and ensure the compound activities are relevant in terms of biological response, the Tox21 10K compound library was screened for auto fluorescence. From the fluorophores used as reporter signals in our screening assays, the auto fluorescence equivalencies of compounds against three fluorophores have been evaluated: Triamterene, Fluorescein and Rose Bengal sodium for blue, green and red fluorescence, respectively. The fluorescence intensities were measured using Excitation/Emission wavelengths at 405/460nm, 485/535nm and 540/590nm for blue, green and red labels, respectively. This assay includes the green fluorescence data.
Tox21 Assay Protocol Summary: 5 uL of culture medium (MEM containing 10% FBS) per well was dispensed into black wall/clear bottom 1536-well plates using a Multidrop Combi Dispenser (ThermoFisher Scientific, Waltham, MA). After 23 nL compound or DMSO vehicle was transferred into assay plate by a pintool work station (Kalypsys, San Diego, CA), fluorescence intensities in the assay plates were measured by an Envision (PerkinElmer, Shelton, CT) plate reader using three labels for measuring blue, green and red fluorescence at […] 460, 535 and 590nm respectively.
In the case of `CN(C)c1ccc(C(=C2C=CC(=[N+](C)C)C=C2)c2ccc(N(C)C)cc2)cc1`, the Potency is reported as “inactive”.
With `COC(=O)c1ccccc1OC` the Potency was “inactive”.
With `C=CCCC(=O)/C=C/C1C(C)=CCCC1(C)C` (stereo not given) the Potency was “inactive”.
With `C=C(CC)C(=O)c1ccc(OCC(=O)O)c(Cl)c1Cl` the Potency was “inactive”.
For `CN(C)Cc1cc(C(C)(C)C)c(O)c(C(C)(C)C)c1`, the Potency was “inactive”.
For `ClCCl`, the Potency was “inactive”.
For `Oc1c(I)cc(Cl)c2cccnc12`, the Potency was “inactive”.
For `COCCOc1cc2cc(C(=O)NC3CCN(C(C)C)CC3)n(CC(=O)Nc3ccc(Cl)cn3)c2cn1`, the Potency was “inactive”.
In the case of `Oc1ccccc1O`, the Potency is reported as “inactive”.
With `C[C@H]1NCc2cc(-c3ccc4c(=O)c(C(=O)O)cn(C5CC5)c4c3OC(F)F)ccc21` the Potency was “inactive”.
In the case of `CC(CO)Oc1ccccc1` (stereo not given), the Potency is reported as “inactive”.
For `CC1=CCC(=C(C)C)CC1`, the Potency was “inactive”.
In the case of `O=C(O)c1cc(N=Nc2ccc([N+](=O)[O-])cc2)ccc1O`, the Potency is reported as “inactive”.
In the case of `Cc1nc2n(c(=O)c1CCN1CCC(c3noc4cc(F)ccc34)CC1)CCCC2`, the Potency is reported as “inactive”.
For `CCCCOC(=O)CC`, the Potency was “inactive”.
For `CCCCN(CCCC)CC(O)c1cc(Cl)cc2c1-c1ccc(Cl)cc1/C2=C/c1ccc(Cl)cc1` (stereo not given), the Potency was “inactive”.
With `CC(CCc1ccccc1)NCC(O)c1ccc(O)c(C(N)=O)c1` (stereo not given) the Potency was “inactive”.
For `CC(C)NC[C@@H](O)COc1ccc(CC(N)=O)cc1`, the Potency was “inactive”.
With `CCN(CC)c1ccc2c(-c3ccc(S(=O)(=O)O)cc3S(=O)(=O)[O-])c3ccc(=[N+](CC)CC)cc-3oc2c1` the Potency was “inactive”.
For `Cl[Si](Cl)(c1ccccc1)c1ccccc1`, the Potency was “inactive”.
With `CN(C)C(=O)COC(=O)Cc1ccc(OC(=O)c2ccc(N=C(N)N)cc2)cc1` the Potency was “inactive”.
With `Cc1cc(-n2nc3ccc(Cl)cc3n2)c(O)c(C(C)(C)C)c1` the Potency was “inactive”.
For `CC1=Nc2ccccc2C1(C)C`, the Potency was “inactive”.
In the case of `CCCCCc1ccc(Cl)cc1`, the Potency is reported as “inactive”.
In the case of `O=C(O)c1cc(=O)c2ccccc2o1`, the Potency is reported as “inactive”.
With `C#C[C@]1(OC(C)=O)CC[C@H]2[C@@H]3CCC4=C/C(=N/O)CC[C@@H]4[C@H]3CC[C@@]21CC` the Potency was “inactive”.
In the case of `C=CC(=O)OCCOC(=O)C=C`, the Potency is reported as “inactive”.
For `Cc1c2ccccc2c(C)c2c1ccc1ccccc12`, the Potency was “inactive”.
With `Nc1cc(Cl)c(O)c(Cl)c1` the Potency was “inactive”.
For `C=CC(C)(CCC=C(C)C)OC=O` (stereo not given), the Potency was “inactive”.
Work on `Cc1cc(C(C)(C)C)cc(C)c1CC1=NCCN1` yielded a fluorescence, % of fluorescein control of -0.0122% [at 18.6 µM].
In the case of `CCCNCCC`, the Potency is reported as “inactive”.
In the case of `CCCCCCCCCCOC(=O)c1ccccc1C(=O)OCCCCCCCC`, the Potency is reported as “inactive”.
In the case of `CC(=O)OCC=C(C)C`, the Potency is reported as “inactive”.
For `CC(C)(C)NSc1nc2ccccc2s1`, the Potency was “inactive”.
With `CN1CCC[C@@H]1CCO[C@](C)(c1ccccc1)c1ccc(Cl)cc1` the Potency was “inactive”.
In the case of `CCc1ccc(Br)cc1`, the Potency is reported as “inactive”.
For `CCC(C)n1ncn(-c2ccc(N3CCN(c4ccc(OC[C@H]5CO[C@](Cn6cncn6)(c6ccc(Cl)cc6Cl)O5)cc4)CC3)cc2)c1=O` (stereo not given in full), the Potency was “inactive”.
`O=C(O)O` gave a fluorescence, % of fluorescein control of 0.0195% [at 3.72 µM].
With `O=C(Nc1ccc2c(O)c(N=Nc3ccc(N=Nc4ccc(S(=O)(=O)O)cc4)cc3)c(S(=O)(=O)O)cc2c1)c1ccccc1` the Potency was “inactive”.
